Test [1] in a line: TOX21_PR_LUC_Followup_Agonist_viability: Viability Assessment in the Tox21 HEK293 Progesterone Receptor (PR) Agonism Luciferase Follow-Up Assay (AID 2283941; active = hit-call score of the fitted dose curve at least 0.9, where 1 is the maximum;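 also: loss of signal means cytotoxicity so actives lower viability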). The gist of the method: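 Seeding: HEK293-PR-A-luc, 3,000 cells/well, 5 h at 37C. Treatment: compound in DMSO, 16 h, 37C. Read: CellTiter-Glo ATP luminescence, signal loss taken as lower viability.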
Test [2] deals with Thyroid hormone receptor alpha (Rattus norvegicus) + Thyroid hormone receptor beta (Rattus norvegicus) (UniProt P18113+P63059). The test can be described thus: TOX21_TR_LUC_GH3_Antagonist_Followup: Tox21 GH3 Thyroid Hormone Receptor Antagonism Luciferase Follow-Up Assay (AID 2283942; active = hit-call score of the fitted dose curve at least 0.9, where 1 is the maximum). The method, boiled down: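 In a GH3 luciferase reporter line, test chemicals spanning 92 uM to 5nM final are co-incubated 24 h with 1.0 nM T3. Activity is expressed as relative luminescence units and analysed relative to DMSO.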

Test [3] has as its target THRA (gene 7067) (UniProt P10827). The test can be described thus: TOX21_TRA_COA_Antagonist_Followup_ratio: Tox21 Thyroid Hormone Receptor alpha Antagonism through Coactivator Recruitment Follow-Up Assay, Ratio (AID 2283953; active = hit-call score of the fitted dose curve at least 0.9, where 1 is the maximum). The gist of the method:
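We measured antagonism of T3-type coactivator recruitment using a TR-FRET ratio (emission 520 and 495 nm) between a Tb-labelled anti-GST antibody on TRα LBD (2.5 nM) and SRC-2 peptide (200 nM). Activity was scaled between DMSO and T3 wells.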

Test [4] addresses THRB (gene 7068) (UniProt P10828). The test can be described thus: TOX21_TRB_BLA_Antagonist_Followup_ratio: Tox21 Thyroid Hormone Receptor beta Antagonism Beta-lactamase (BLA) Follow-Up Assay, Ratio (AID 2283958; active = hit-call score of the fitted dose curve at least 0.9, where 1 is the maximum). The gist of the method:
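Using charcoal-stripped 2% FBS medium, human TRβ-LBD/GAL4 reporter HEK293T cells received test compounds for 18 h. The endpoint is the cleaved-to-uncleaved substrate ratio (460/530 nm).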

The nature of test [5]: TOX21_TRB_BLA_Antagonist_Followup_viability: Viability Assessment in the Tox21 Thyroid Hormone Receptor beta Antagonism Beta-lactamase (BLA) Follow-Up Assay (AID 2283961; active = hit-call score of the fitted dose curve at least 0.9, where 1 is the maximum). The gist of the method:
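In the same wells as the reporter read, cell health was gauged by CellTiter-Glo ATP luminescence, with signal loss indicating reduced viability. Cells had been exposed to test compounds for 18 h.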

The target in test [6] is THRB (gene 7068) (UniProt P10828). The test is described as follows: TOX21_TRB_COA_Antagonist_Followup_ratio: Tox21 Thyroid Hormone Receptor beta Antagonism through Coactivator Recruitment Follow-Up Assay, Ratio (AID 2283967; active = hit-call score of the fitted dose curve at least 0.9, where 1 is the maximum). The gist of the method:
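Coactivator (SRC-2) recruitment to purified GST-TRβ ligand-binding domain is monitored by terbium-to-fluorescein energy transfer, emission ratio 520:495 nm. DMSO wells define 0% and T3 wells 100% activity.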

Test [7] deals with Retinoic acid receptor RXR-alpha (Homo sapiens) (UniProt P19793). The test can be described thus: TOX21_TR_RXR_BLA_Antagonist_Followup_ratio: Tox21 Thyroid Hormone Receptor beta Retinoid X Receptor alpha (RXRa) Antagonism Beta-lactamase (BLA) Follow-Up Assay, Ratio (AID 2283972; active = hit-call score of the fitted dose curve at least 0.9, where 1 is the maximum). The method, boiled down:
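Compounds were tested in triplicate at 11 concentrations on RXRa-bla HEK293T cells for 16 h. Substrate cleavage ratio, normalized to DMSO, gave the endpoint.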

A short description of test [8]: CCTE_Harrill_HTTr_Viability_DMEM_6hr: (Pilot) CCTE's 6-hour Cell Viability Assessment for the High-Throughput Transcriptomics (HTTr) Platform, in MCF-7 cells cultured in DMEM + 10% fetal bovine serum, Harrill Lab (AID 2283973). The method, boiled down:
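Propidium iodide uptake imaged by high-content analysis after six hours of chemical treatment in an eight-concentration series. Cells: MCF-7 grown in DMEM with 10% fetal bovine serum; DMSO as baseline.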

Test [9] can be described thus: CCTE_Harrill_HTTr_Viability_DMEM_12hr: (Pilot) CCTE's 12-hour Cell Viability Assessment for the High-Throughput Transcriptomics (HTTr) Platform, in MCF-7 cells cultured in DMEM + 10% fetal bovine serum, Harrill Lab (AID 2283974). The method, boiled down:
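Propidium iodide dye exclusion imaged by high-content microscopy after 12 h chemical exposure (eight concentrations) of MCF-7 cells grown in DMEM plus 10% FBS; values fitted in both directions relative to DMSO.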

The nature of test [10]: CCTE_Harrill_HTTr_Viability_DMEM_24hr: (Pilot) CCTE's 24-hour Cell Viability Assessment for the High-Throughput Transcriptomics (HTTr) Platform, in MCF-7 cells cultured in DMEM + 10% fetal bovine serum, Harrill Lab (AID 2283975). The method, boiled down: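 Pilot study: propidium iodide dye exclusion, imaged by high content microscopy, after 24 h compound exposure (eight concentrations) in MCF-7 cultured in DMEM + 10% fetal bovine serum; DMSO served as negative control and baseline.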

Test [11] is described as follows: CCTE_Harrill_HTTr_Viability_PRF_DMEM_6hr: (Pilot) CCTE's 6-hour Cell Viability Assessment for the High-Throughput Transcriptomics (HTTr) Platform, in MCF-7 cells cultured phenol red-free DMEM + 10% charcoal-stripped fetal bovine serum, Harrill Lab (AID 2283976). The method, boiled down: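 Membrane integrity by high-content imaging of propidium iodide uptake, six hours after dosing with eight concentrations. Cells: MCF-7 grown in phenol red-free DMEM plus 10% charcoal-stripped serum; DMSO serves as baseline for bidirectional fits.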

The nature of test [12]: CCTE_Harrill_HTTr_Viability_PRF_DMEM_12hr: (Pilot) CCTE's 12-hour Cell Viability Assessment for the High-Throughput Transcriptomics (HTTr) Platform, in MCF-7 cells cultured in phenol red-free DMEM + 10% charcoal-stripped fetal bovine serum, Harrill Lab (AID 2283977). The method, boiled down:
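Membrane integrity was scored via propidium iodide dye exclusion imaging, fitted in both directions relative to DMSO. Compounds ran as eight-point dilutions for 12 hours on MCF-7 grown in phenol red-free DMEM plus 10% charcoal-stripped serum.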

A short description of test [13]: TOX21_TR_RXR_BLA_Antagonist_Followup_viability: Viability Assessment in the Tox21 Thyroid Hormone Receptor beta Retinoid X Receptor alpha (RXRa) Antagonism Beta-lactamase (BLA) Follow-Up Assay (AID 2283979; active = hit-call score of the fitted dose curve at least 0.9, where 1 is the maximum). The gist of the method:
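RXRa-UAS-bla HEK293T cells seeded 2,500/well in phenol red-free DMEM with 2% charcoal-stripped FBS, attached 5 h, then exposed to compounds at 11 concentrations in triplicate for 16 h at 37C/5% CO2. Viability read by CellTiter-Glo ATP luminescence; bidirectional fit versus DMSO.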

Test [14] in a line: CCTE_Harrill_HTTr_Viability_PRF_DMEM_24hr: (Pilot) CCTE's 24-hour Cell Viability Assessment for the High-Throughput Transcriptomics (HTTr) Platform, in MCF-7 cells cultured in phenol red-free DMEM + 10% charcoal-stripped fetal bovine serum, Harrill Lab (AID 2283980). The gist of the method:
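Propidium iodide exclusion imaged at 24 h after dosing scores viability; cells were MCF-7 grown in phenol red-free DMEM plus 10% charcoal-stripped serum, tested in eight concentrations, fitted in both directions against DMSO.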

The nature of test [15]: CCTE_Harrill_HTTr_Apoptosis_DMEM_6hr: (Pilot) CCTE's 6-hour Apoptosis Assessment for the High-Throughput Transcriptomics (HTTr) Platform, in MCF-7 cells cultured in DMEM + 10% fetal bovine serum, Harrill Lab (AID 2283981). The method, boiled down:
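MCF-7 cells grown in DMEM + 10% FBS were exposed for 6 hours to an eight-point dilution series. CellEvent Caspase 3/7 Green signal was imaged; activity fitted bidirectionally against DMSO.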

A short description of test [16]: CCTE_Harrill_HTTr_Apoptosis_DMEM_12hr: (Pilot) CCTE's 12-hour Apoptosis Assessment for the High-Throughput Transcriptomics (HTTr) Platform, in MCF-7 cells cultured in DMEM + 10% fetal bovine serum, Harrill Lab (AID 2283982). The gist of the method: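 Caspase-3/7 activity was measured by high-content imaging (CellEvent Caspase 3/7 Green) after a 12-hour exposure of MCF-7 cells grown in DMEM with 10% FBS. Eight-point concentration series, fitted bidirectionally against vehicle.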

Test [17] is described as follows: CCTE_Harrill_HTTr_Apoptosis_DMEM_24hr: (Pilot) CCTE's 24-hour Apoptosis Assessment for the High-Throughput Transcriptomics (HTTr) Platform, in MCF-7 cells cultured in DMEM + 10% fetal bovine serum, Harrill Lab (AID 2283983). The method, boiled down:
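Caspase-3/7 activity read by high-content imaging (CellEvent Green reagent) 24 h after dosing. MCF-7 cells grown in DMEM with 10% FBS received an eight-point concentration series; fits were bidirectional versus DMSO.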

Test [18] is described as follows: CCTE_Harrill_HTTr_Apoptosis_PRF_DMEM_6hr: (Pilot) CCTE's 6-hour Apoptosis Assessment for the High-Throughput Transcriptomics (HTTr) Platform, in MCF-7 cells cultured phenol red-free DMEM + 10% charcoal-stripped fetal bovine serum, Harrill Lab (AID 2283984). The gist of the method:
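Caspase-3/7 activity (CellEvent Green) read by high-content imaging 6 h after dosing, eight concentrations. Cells: MCF-7, phenol red-free DMEM with 10% charcoal-stripped serum. Curves fit both directions against DMSO.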

Test [19] in a line: CCTE_Harrill_HTTr_Apoptosis_PRF_DMEM_12hr: (Pilot) CCTE's 12-hour Apoptosis Assessment for the High-Throughput Transcriptomics (HTTr) Platform, in MCF-7 cells cultured in phenol red-free DMEM + 10% charcoal-stripped fetal bovine serum, Harrill Lab (AID 2283985). The method, boiled down: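 Caspase-3/7 activity by CellEvent Green high content imaging after 12 h compound exposure (eight concentrations) in MCF-7 grown in phenol red-free DMEM plus 10% charcoal-stripped serum; DMSO as baseline.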

Test [20] is described as follows: CCTE_Harrill_HTTr_Apoptosis_PRF_DMEM_24hr: (Pilot) CCTE's 24-hour Apoptosis Assessment for the High-Throughput Transcriptomics (HTTr) Platform, in MCF-7 cells cultured in phenol red-free DMEM + 10% charcoal-stripped fetal bovine serum, Harrill Lab (AID 2283986). The gist of the method:
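Eight concentrations tested for 24 h on MCF-7 grown in charcoal-stripped serum, phenol red-free DMEM. High content imaging of CellEvent Caspase 3/7 Green signal gives apoptosis read-out, fitted both ways relative to DMSO.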

Inconclusive results are not listed. Active and inactive are the calls of the source. The calls were made as follows, unless noted: active = hit-call score of the fitted dose curve at least 0.9, where 1 is the maximum; inactive = score below 0.9.

For orientation: AC50 means the midpoint of the concentration-response curve, whichever way the signal moves.

Chain of Retinoic acid receptor RXR-alpha (Homo sapiens) (P19793 whole entry, looked up): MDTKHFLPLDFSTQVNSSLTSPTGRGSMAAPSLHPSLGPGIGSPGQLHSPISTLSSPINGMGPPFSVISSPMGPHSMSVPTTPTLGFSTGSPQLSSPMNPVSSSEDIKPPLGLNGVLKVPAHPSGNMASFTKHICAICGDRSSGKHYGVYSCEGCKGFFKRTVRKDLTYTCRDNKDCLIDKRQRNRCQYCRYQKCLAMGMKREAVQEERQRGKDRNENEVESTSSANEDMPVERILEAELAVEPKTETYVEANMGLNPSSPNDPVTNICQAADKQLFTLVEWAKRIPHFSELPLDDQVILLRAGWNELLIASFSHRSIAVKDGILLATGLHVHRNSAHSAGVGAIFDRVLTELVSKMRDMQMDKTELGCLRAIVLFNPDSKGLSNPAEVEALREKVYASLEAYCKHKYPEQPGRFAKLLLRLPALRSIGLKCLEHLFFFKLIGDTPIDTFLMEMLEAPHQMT
Chain of THRB (gene 7068) (P10828 whole entry, looked up, the tested form may be a part): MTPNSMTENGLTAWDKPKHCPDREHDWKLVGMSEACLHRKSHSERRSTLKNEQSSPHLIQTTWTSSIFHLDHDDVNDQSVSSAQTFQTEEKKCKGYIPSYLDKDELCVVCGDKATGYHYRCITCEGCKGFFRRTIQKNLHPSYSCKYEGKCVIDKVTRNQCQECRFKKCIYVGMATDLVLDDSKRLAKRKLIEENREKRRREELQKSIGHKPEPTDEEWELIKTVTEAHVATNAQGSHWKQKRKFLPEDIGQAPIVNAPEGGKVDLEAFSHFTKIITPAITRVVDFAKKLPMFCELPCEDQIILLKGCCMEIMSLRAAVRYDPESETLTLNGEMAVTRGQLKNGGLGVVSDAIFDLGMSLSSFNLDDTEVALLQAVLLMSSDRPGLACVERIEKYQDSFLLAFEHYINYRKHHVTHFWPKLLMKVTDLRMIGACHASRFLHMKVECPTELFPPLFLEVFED
Chain of THRA (gene 7067) (P10827 whole entry, looked up, the tested form may be a part): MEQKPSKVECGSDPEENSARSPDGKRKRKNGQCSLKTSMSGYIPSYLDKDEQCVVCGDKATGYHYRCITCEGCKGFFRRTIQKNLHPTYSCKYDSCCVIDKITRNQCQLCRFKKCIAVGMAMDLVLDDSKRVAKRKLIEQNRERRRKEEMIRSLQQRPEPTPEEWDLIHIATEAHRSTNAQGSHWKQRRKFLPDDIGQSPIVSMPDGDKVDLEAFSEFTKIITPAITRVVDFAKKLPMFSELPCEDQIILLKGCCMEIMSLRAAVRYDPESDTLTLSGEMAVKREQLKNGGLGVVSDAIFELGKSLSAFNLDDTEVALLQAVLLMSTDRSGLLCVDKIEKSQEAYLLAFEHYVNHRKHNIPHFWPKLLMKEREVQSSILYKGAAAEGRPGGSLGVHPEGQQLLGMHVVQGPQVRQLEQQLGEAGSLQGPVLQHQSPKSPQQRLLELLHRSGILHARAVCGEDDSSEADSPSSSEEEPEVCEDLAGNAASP

With `COC(=O)N(OC)c1ccccc1COc1ccn(-c2ccc(Cl)cc2)n1`, the result in [1], in test [3], in test [6], in test [8], in [9] and in [10] was inactive. In addition, the result in [11], in test [12], in test [14], in test [15], in test [16] and in [17] was inactive. Also, the result in [18], in test [19] and in [20] was inactive. For the same molecule, the AC50 in test [2] is 1.09 µM (active); in test [4], 4.01 µM (active); in test [5], 14.9 µM (active); in test [7], 38.3 µM (active); in test [13], 7.9 µM (active).

Turning to `C=CC1(C)OC(=O)N(c2cc(Cl)cc(Cl)c2)C1=O` (stereo unspecified), the result in test [1], in test [8], in test [9], in [10], in test [11] and in test [12] was inactive. The result in [14], in [15], in test [16], in test [17], in [18] and in test [19] was inactive. Further, in test [20], the outcome was inactive.

Turning to `CC(C)(C)c1ccc(CSc2cnn(C(C)(C)C)c(=O)c2Cl)cc1`, the molecule was classed as inactive in test [5] and in [13].

Regarding `CN(C)C(=S)SSC(=S)N(C)C`, the AC50 in test [2] was 24.3 µM (active); in test [10], 54.6 µM (active); in test [14] it was 46.7 µM (active); in [17], 80.6 µM (active). The outcome in test [3], in test [4], in test [5], in [6], in test [8] and in test [9] was inactive. In addition, the outcome in test [11], in test [12], in [13], in test [15], in test [16] and in test [18] was inactive. Also, the outcome in test [19] and in test [20] was inactive.

In the case of `CCCC1COC(Cn2cncn2)(c2ccc(Cl)cc2Cl)O1` (stereo unspecified), the result in test [8], in [9], in test [10], in test [11], in test [12] and in [14] was inactive. The result in test [15], in test [16], in [17], in test [18], in [19] and in test [20] was inactive.

For the molecule `CCCCNC(=O)n1c(NC(=O)OC)nc2ccccc21`, the outcome in test [2], in test [3], in test [4], in [5], in [6] and in [7] was inactive. Further, the call in test [13] was inactive.

For the molecule `CCc1nn(C)c(C(=O)NCc2ccc(C(C)(C)C)cc2)c1Cl`, the result in test [2], in test [4], in test [6] and in test [7] was inactive. Further, the AC50 in [5] was 4.69 µM (active); in test [13], 7.74 µM (active).

In the case of `CON(C)C(=O)Nc1ccc(Cl)c(Cl)c1`, the molecule was called inactive in test [1].

Regarding `CO/C=C(/C(=O)OC)c1ccccc1Oc1cc(Oc2ccccc2C#N)ncn1`, the values for the concentration at half-maximal activity (AC50) in test [2] and in test [5] were 3.91 µM (active) and 38.1 µM (active), respectively. Moreover, the result in [3], in test [4], in test [6], in test [7] and in test [13] was inactive.

As to `N#CC(CCc1ccc(Cl)cc1)(Cn1cncn1)c1ccccc1` (stereo unspecified), in test [1], the call was inactive.

On to `CCNc1nc(Cl)nc(NC(C)C)n1`, for which the result in test [8], in test [9], in test [10], in [11], in test [12] and in test [14] was inactive. Besides, the outcome in [15], in test [16], in [17], in test [18], in test [19] and in test [20] was inactive.

Consider `CCNc1nc(Cl)nc(NCC)n1`, for which the outcome in test [8], in test [9], in test [10], in [11], in test [12] and in test [14] was inactive. For the same molecule, the outcome in [15], in test [16], in test [17], in [18], in test [19] and in test [20] was inactive.

The record behind these values is PubChem BioAssay (EPA / NIEHS).
